# This is part of a sample that, as a whole, favours compounds with a hit. Of some 79,000 tested, about 15% had one in any assay. Values without a mark were called inactive. Calls of active or inactive are those of the source. Rule as the data show it: active = growth inhibition above about 70%; inactive = the rest.
# What was measured:
# [1] = NCI Yeast Anticancer Drug Screen. Data for the rad50 strain (AID 155);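 also: 0% = growth of vehicle-only cultures of the same strain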; conditions: S. cerevisiae rad50 strain growth inhibition, active compounds read high
# Procedure, shortened: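 Readout: growth inhibition relative to vehicle-treated cultures. Compound exposure was carried out in a genetically defined yeast strain deficient in DNA damage repair.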
# [2] = NCI Yeast Anticancer Drug Screen. Data for the mec2-1 strain (AID 157); conditions: S. cerevisiae mec2-1 strain, active compounds read high
# Procedure, shortened: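 Cells of the genetically defined mec2-1 yeast strain are incubated with test compound. Inhibition of growth is calculated against vehicle-treated controls.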
# [3] = NCI Yeast Anticancer Drug Screen. Data for the sgs1 mgt1 strain (AID 161);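 also: 0% = growth of cultures given vehicle only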; conditions: S. cerevisiae sgs1 mgt1 strain, active compounds read high
# Procedure, shortened: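 Test agents were incubated with a DNA-repair-mutant yeast strain. Growth was then read and compared against vehicle-treated controls.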
# [4] = NCI Yeast Anticancer Drug Screen. Data for the cln2 rad14 strain (AID 165);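 also: 0% = growth equal to vehicle treated cultures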; conditions: S. cerevisiae cln2 rad14 strain, active compounds read high
# Procedure, shortened: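 The screen exposed genetically defined yeast (cln2 rad14) to test compounds and scored growth inhibition relative to vehicle-treated controls.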
# [5] = NCI Yeast Anticancer Drug Screen. Data for the bub3 strain (AID 167); conditions: S. cerevisiae bub3 mutant strain, active compounds read high
# Procedure, shortened: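 Readout: yeast growth inhibition, expressed relative to vehicle-only wells. The test organism is a mutant strain from a panel with lesions in DNA repair or checkpoint genes.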
# [6] = NCI Yeast Anticancer Drug Screen. Data for the mlh1 rad18 strain (AID 175); conditions: S. cerevisiae mlh1 rad18 strain growth inhibition, active compounds read high
# Procedure, shortened: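 Compound-treated yeast growth, normalised to vehicle controls. Strain bears defined DNA repair mutations.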
# [7] = at 5.0 µM (retest, dose inferred, filed as 0.5)
# [8] = at 50.0 µM (retest, dose inferred, filed as 5.0)
Compound,"growth inhibition [1, 7]","growth inhibition [1, 8]",growth inhibition ([1]; at 50.0 µM),"growth inhibition [2, 7]","growth inhibition [2, 8]",growth inhibition ([2]; at 50.0 µM),"growth inhibition [3, 7]","growth inhibition [3, 8]",growth inhibition ([3]; at 50.0 µM),"growth inhibition [4, 7]","growth inhibition [4, 8]",growth inhibition ([4]; at 50.0 µM),"growth inhibition [5, 7]","growth inhibition [5, 8]",growth inhibition ([5]; at 50.0 µM),"growth inhibition [6, 7]","growth inhibition [6, 8]",growth inhibition ([6]; at 50.0 µM)
CCOC(=O)Cc1[nH]c(C(=O)c2ccccc2)cc1C(=O)c1ccccc1,20%,87% (active),-44.6%,11%,81% (active),-9.35%,-1%,88% (active),-36.1%,7%,97% (active),5%,-2%,97% (active),-24.4%,–,–,–
COC1/C=C/OC2(C)Oc3c(C)c(O)c4c(c3C2=O)C(=O)c2cnc(nc2C4=O)/C(C)=C\C=C\C(C)C(O)C(C)C(O)C(C)C(OC(C)=O)C1C (stereo unspecified),10%,97% (active),53.9%,17%,99% (active),55.2%,9%,99% (active),42.2%,36%,97% (active),56.1%,23%,98% (active),48.9%,20%,98% (active),50.9%
Cc1cccc(O)c(=O)c1,12%,98% (active),99.3% (active),-5%,99% (active),99.5% (active),2%,98% (active),99.5% (active),8%,95% (active),99.5% (active),9%,98% (active),99.4% (active),–,–,–
O=[N+]([O-])/C=C/c1c[nH]c2c1ccc1ccccc12,42%,92% (active),84.4% (active),53%,90% (active),84.7% (active),59%,81% (active),94.2% (active),30%,93% (active),89% (active),88% (active),95% (active),75.3% (active),55%,94% (active),93.5% (active)
ON(Cc1ccccc1)C(=S)c1ccccc1,23%,98% (active),91.3% (active),19%,99% (active),92.8% (active),24%,98% (active),91.5% (active),1%,92% (active),89.3% (active),31%,98% (active),89% (active),–,–,–
CCSc1nc2ccc(N3C(=O)C=CC3=O)cc2s1,88% (active),100% (active),99.7% (active),93% (active),100% (active),99.6% (active),96% (active),100% (active),99.5% (active),34%,99% (active),99.3% (active),93% (active),99% (active),99.6% (active),98% (active),99% (active),99.3% (active)
O=Cc1c(Cn2ccnc2)c2cc([N+](=O)[O-])ccc2n1Cc1ccccc1,5%,49%,62.5%,4%,39%,13.7%,6%,48%,57.2%,-2%,-17%,22.9%,-3%,-1%,3.8%,8%,64%,68.5%
C/C(=N\NC(=O)c1ccc([N+](=O)[O-])cc1)c1ccccc1,8%,-5%,-2.65%,-19%,-1%,-5.45%,6%,-6%,10.3%,2%,11%,-7.95%,9%,14%,38.8%,15%,26%,-7.2%
CCCCCCCCCCCCCCCCC#N,-6%,-8%,50.4%,-2%,-4%,-7.4%,0%,-4%,52.1%,2%,0%,16.2%,-3%,-9%,52.2%,-5%,-5%,24.1%
Fc1ccc(NC(=S)SCc2ccc(Cl)c(Cl)c2)c(F)c1,13%,98% (active),98.5% (active),7%,99% (active),97.3% (active),6%,98% (active),99.2% (active),-6%,97% (active),98.8% (active),11%,98% (active),99% (active),–,–,–
OCC(O)C(O)C(O)C(/C=N/Nc1ccccc1)=N\Nc1ccccc1 (stereo unspecified),4%,-3%,51.4%,-1%,-1%,4.95%,20%,16%,70.7% (active),-41%,4%,-0.65%,1%,-89%,4.3%,16%,4%,30.4%
Cc1cc(C)nc(NS(=O)(=O)c2ccc(Nc3nc(-c4cccc([N+](=O)[O-])c4)cs3)cc2)n1,14%,99% (active),23.1%,-1%,99% (active),30.5%,7%,99% (active),47.6%,-26%,98% (active),51.9%,34%,99% (active),75.2% (active),–,–,–
Nc1cc2[nH]c(=O)c3cc(Cl)ccc3c2cc1Cl,83% (active),94% (active),89.8% (active),7%,79% (active),-3.35%,26%,86% (active),47.6%,8%,58%,-24.2%,8%,59%,-5.15%,65%,95% (active),61.2%
CCOC(=O)c1[nH]cnc1/N=N/c1nc(O)c(C#N)[nH]1,8%,98% (active),-5.65%,3%,99% (active),9.8%,-13%,99% (active),6%,6%,99% (active),0.85%,-4%,99% (active),1.55%,–,–,–
N#CCCN(C(=S)Nc1cccc(C(F)(F)F)c1)C1CCCCC1,-1%,69%,75.3% (active),3%,87% (active),75% (active),-1%,87% (active),82.4% (active),-1%,46%,41.1%,1%,81% (active),76.2% (active),1%,89% (active),61.2%
COc1ccc(NCCN(C)C)c2c(=O)c3ccccc3sc12,13%,53%,90.4% (active),1%,45%,37.4%,-1%,39%,41.6%,-3%,16%,-1.05%,-7%,0%,50.2%,-3%,43%,69.4%
Cc1c(N=Nc2ccc(Br)cc2)c(-c2ccccc2)nn1C(=S)S,-1%,20%,88.7% (active),2%,26%,88% (active),3%,45%,90.5% (active),4%,34%,51.5%,3%,74% (active),86.6% (active),1%,31%,92.7% (active)
CC(C)(C)c1cc(C(=O)[O-])c([OH2+])c(C(C)(C)C)c1.CC(C)(C)c1cc(C(=O)[O-])c([OH2+])c(C(C)(C)C)c1.[Mn+2],22%,59%,99% (active),27%,60%,98.8% (active),21%,42%,98.5% (active),42%,78% (active),97% (active),21%,49%,97% (active),28%,71% (active),98.2% (active)

# — PubChem BioAssay (NCI)
